Records with an inconclusive call do not appear. Activity calls are given as the source filed them. Unless noted, calls follow the shape of the full dose curve.

Assay [1] is described as follows: Nuclear factor erythroid 2-related factor 2/antioxidant responsive element (Nrf2/ARE) small molecule agonists: qHTS cell viability counter screen in human keratinocytes (AID 1919968; active = well fitted curve in the direction sought with a large enough effect in the repeat runs; an effect the other way counts as inactive or inconclusive; also: nearly all actives have a fitted effect of over 55% in size; also: potency is read from the fitted curve at half-maximal effect). The essentials:
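After a 5 h attachment period, ARE-reporter keratinocytes were dosed with compounds in DMSO and then cultured 23 h at 37 C. Cell viability came from CellTiter-Fluor signal read after a further 1 h.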
A general note: In qHTS, concentration-response curves come from the screen itself.

A short description of assay [2]: Nuclear factor erythroid 2-related factor 2/antioxidant responsive element (Nrf2/ARE) small molecule agonists: luciferase reporter gene qHTS assay in human keratinocytes (AID 1919969). Also: nearly all actives have a fitted effect of over 35% in size. Also: potency is read from the fitted curve at half-maximal effect. In general terms: A reporter such as luciferase makes a cellular process visible.
The target in assay [3] is Gonadotropin-releasing hormone receptor (Homo sapiens) (UniProt P30968). Kind of assay: Human gonadotropin-releasing hormone receptor (GnRHR) small molecule agonists, calcium flux assay in GnRHR-HEK293 cells (AID 1920063). Also: nearly all actives have a fitted effect of over 35% in size. Summed up:
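We seeded human GnRHR-expressing HEK293 cells for 18 hours, loaded them with calcium dye for an hour at 37 C, added test compounds, and recorded fluorescence intensity kinetically for three minutes.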
(In general: Calcium assays in cells follow changes in intracellular calcium, usually with a dye or a luminescent sensor.)

Assay [4] concerns the target KiSS-1 receptor (Homo sapiens) (UniProt Q969F8). Kind of assay: Human kisspeptin (KISS1R) small molecule agonists, calcium flux assay in KISS1R-HEK293 cells (AID 1920064; active = well fitted curve in the direction sought with a large enough effect in the repeat runs; an effect the other way counts as inactive or inconclusive). The essentials: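 Kinetic calcium assay, 1 s sampling over 3 min at Ex/Em 480/540, in HEK293 cells engineered with human KISS1R; compounds delivered in DMSO after 1 h dye loading.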
The nature of assay [5]: G protein-coupled receptor (GPCR) small molecule agonists, calcium flux assay: HEK293 wild type cell line counter screen (AID 1920065). The essentials:
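Calcium-sensitive dye, loaded 1 h at 37 C into cells cultured 18 h, reports compound-evoked calcium release as fluorescence (Ex/Em 480/540), measured over 3 min. Agonist mode; 15-point titrations, triplicate.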

The nature of assay [6]: p53 small molecule agonists, cell-based qHTS assay with rat liver microsomes (AID 1963578). Summed up: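 Fluorescence from a beta-lactamase reporter under a p53 response element was measured after cells had been incubated 16 h at 37 C with test compound and rat liver microsomes plus NADPH (0.5 mg/mL final each).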
Assay [7] in a line: p53 small molecule agonists, cell-based qHTS assay with human liver microsomes: qHTS cell viability counter screen (AID 1963579). Also: nearly all actives have a fitted effect of over 45% in size. Also: potency is read from the fitted curve at half-maximal effect. The essentials: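 Seed p53RE-bla cells at 4,000 per well; incubate 5 h at 37 C; add compound, human liver microsomes and NADPH; incubate 16 h at 37 C; add CellTiter-Glo; after 30 min at room temperature, read luminescence.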
The nature of assay [8]: p53 small molecule agonists, cell-based qHTS assay with rat liver microsomes: qHTS cell viability counter screen (AID 1963580). Also: nearly all actives have a fitted effect of over 45% in size. Summed up: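 HCT-116 p53RE-bla, 4,000 cells/well, 5 h pre-incubation; cpd + rat liver microsomes 0.5 mg/mL + NADPH 0.5 mg/mL (final); 16 h, 37 C; CellTiter-Glo, 30 min RT; luminescence.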
A short description of assay [9]: p53 small molecule agonists, cell-based qHTS assay (AID 1963582; active = well fitted activation curve with a large enough effect in the signal ratio in the repeat runs, not every such curve was filed as active; the % refers to the signal ratio). The essentials:
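In this cell-based concentration-response screen, a p53 response element drives beta-lactamase; cells received DMSO-borne compounds after 5 h culture and were incubated a further 16 h before FRET substrate development.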

For assay [10], the target named is 5-hydroxytryptamine receptor 2A (Homo sapiens) (UniProt P28223). Kind of assay: 5-hydroxytryptamine receptor 2A (HTR2A) small molecule agonists, cell-based qHTS assay (AID 1963587). Also: nearly all actives have a fitted effect of over 30% in size. Summed up: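 Kinetic calcium-flux fluorescence (2 min, 1 sec intervals) after compound addition in agonist mode. HTR2A-CHO cells were cultured 18 h, then dye-loaded 1 h at 37 C.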
The target in assay [11] is Muscarinic acetylcholine receptor M1 (Homo sapiens) (UniProt P11229). The experiment in a line: Cholinergic receptor muscarinic 1 (CHRM1) small molecule antagonists, cell-based qHTS assay (AID 1963588). Also: nearly all actives have a fitted effect of over 40% in size. Also: potency is read from the fitted curve at half-maximal effect. Summed up:
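CHRM1-CHO calcium-flux assay, antagonist mode. Cells were seeded 18 h, dye-loaded 1 h at 37 C and given compound for 5 min at RT, then acetylcholine was added at 50nM. FDSS fluorescence was read 3 min; 15 concentrations, three runs.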

Assay [12] shares this target. The experiment in a line: Cholinergic receptor muscarinic 1 (CHRM1) small molecule agonists, cell-based qHTS assay (AID 1963589). Also: nearly all actives have a fitted effect of over 35% in size. Summed up:
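Measures agonist-induced intracellular calcium rise. Stable human CHRM1 CHO line, 1 h dye load at 37 C, compounds from DMSO, kinetic fluorescence read.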

The nature of assay [13]: cAMP Responsive Elements (CRE) small molecule agonists, cell-based qHTS assay (AID 1963590). Summed up:
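A CRE-responsive beta-lactamase reporter in HEK 293T cells was used. Treatment ran 3 h at 37 C; detection used LiveBLAzer B/G FRET substrate for 2 h at room temperature.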

Assay [14] concerns the target Beta-2 adrenergic receptor (Homo sapiens) (UniProt P07550). Kind of assay: Adrenergic beta2 receptor (ADRB2) small molecule antagonists, cell-based qHTS assay (AID 1963592). Also: series mostly up to about 92 µM; nearly all actives have a fitted effect of over 50% in size. The essentials: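 Cells (CHO, stable ADRB2 overexpression) incubated 18-20hr at 37C; compounds added from DMSO; agonist mix (1nM isoproterenol, 100uM IBMX, 25uM Ro-20-1724) added; 0.5hr RT; d2-cAMP and anti-cAMP-cryptate added; 1hr RT; 665/615 nm read.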

Assay [15] shares this target. The experiment in a line: Adrenergic beta2 receptor (ADRB2) small molecule agonists, cell-based qHTS assay (AID 1963593).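 Also: CHO cells stably overexpressing human ADRB2.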 Summed up: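 CHO cells stably over-expressing ADRB2 were plated overnight at 37C, then dosed with compounds plus a stimulation mix containing 100uM IBMX and 25uM Ro-20-1724 for 0.5hr at room temperature. cAMP was measured by HTRF competition, 1hr.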

The target in assay [16] is D(2) dopamine receptor (Homo sapiens) (UniProt P14416). Kind of assay: Dopamine D2 receptor (DRD2) small molecule agonists, cell-based qHTS assay (AID 1963594). Also: nearly all actives have a fitted effect of over 35% in size. The essentials:
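cAMP accumulation in DRD2-HEK293 cells measured by HTRF after 1 h detection; compounds added 10 min before NKH477 (200nM […]) forskolin-analogue stimulation, 30 min at room temperature, with Ro20-1724 present at 0.1 mM final.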

Assay [17] shares this target. Kind of assay: Dopamine D2 receptor (DRD2) small molecule antagonists, cell-based qHTS assay (AID 1963595; active = well fitted inhibition curve with a large enough effect in the signal ratio in the repeat runs, with a control signal flat; the % refers to the signal ratio). The essentials: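 In this cell-based antagonist screen, compounds act for 10 min at room temperature before a 30 min challenge with 12 nM quinpirole and 200 nM NKH477. cAMP is quantified by HTRF competition in DRD2-HEK293 cells containing 0.1 mM Ro20-1724.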

The nature of assay [18]: p53 small molecule agonists, cell-based qHTS assay: qHTS cell viability counter screen (AID 1963581). Also: nearly all actives have a fitted effect of over 45% in size. Summed up:
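Following 5 h attachment, HCT-116 p53RE-bla cells took up compound for 16 h at 37 C; the reporter was read with B/G FRET substrate (2 h RT), and viability then via CellTiter-Glo ATP luminescence.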

Assay [19] addresses 5-hydroxytryptamine receptor 2A (Homo sapiens) (UniProt P28223). Kind of assay: 5-hydroxytryptamine receptor 2A (HTR2A) small molecule antagonists, cell-based qHTS assay (AID 1963586). Also: nearly all actives have a fitted effect of over 45% in size. Also: potency is read from the fitted curve at half-maximal effect. The essentials: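 Antagonist-mode intracellular calcium assay: DOI (4 nM) added after 5 min compound pre-incubation at room temperature to dye-loaded HTR2A-CHO cells. Fluorescence followed for 3 min, sampled every second.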

The nature of assay [20]: cAMP Responsive Elements (CRE) small molecule antagonists, cell-based qHTS assay (AID 1963591; active = well fitted inhibition curve with a large enough effect in the signal ratio in the repeat runs, not every such curve was filed as active; the % refers to the signal ratio). The essentials:
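HEK293T cells carrying a CRE-driven beta-lactamase reporter receive compound and NKH477 (0.25 uM final) for 3 h. Fluorescence from LiveBLAzer B/G FRET substrate is read after 2 h at room temperature.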

Chain of KiSS-1 receptor (Homo sapiens) (Q969F8 whole entry, looked up): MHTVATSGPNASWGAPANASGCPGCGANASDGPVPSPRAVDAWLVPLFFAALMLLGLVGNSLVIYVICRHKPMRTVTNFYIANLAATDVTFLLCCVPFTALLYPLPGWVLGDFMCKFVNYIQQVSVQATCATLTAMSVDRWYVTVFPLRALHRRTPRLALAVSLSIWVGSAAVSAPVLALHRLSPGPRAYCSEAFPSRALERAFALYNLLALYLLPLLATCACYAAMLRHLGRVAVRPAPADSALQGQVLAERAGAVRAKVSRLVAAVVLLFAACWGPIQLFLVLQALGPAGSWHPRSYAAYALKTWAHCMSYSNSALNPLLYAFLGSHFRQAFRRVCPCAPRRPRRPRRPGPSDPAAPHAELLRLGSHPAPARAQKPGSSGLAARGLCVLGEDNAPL
Chain of Muscarinic acetylcholine receptor M1 (Homo sapiens) (P11229 whole entry, looked up): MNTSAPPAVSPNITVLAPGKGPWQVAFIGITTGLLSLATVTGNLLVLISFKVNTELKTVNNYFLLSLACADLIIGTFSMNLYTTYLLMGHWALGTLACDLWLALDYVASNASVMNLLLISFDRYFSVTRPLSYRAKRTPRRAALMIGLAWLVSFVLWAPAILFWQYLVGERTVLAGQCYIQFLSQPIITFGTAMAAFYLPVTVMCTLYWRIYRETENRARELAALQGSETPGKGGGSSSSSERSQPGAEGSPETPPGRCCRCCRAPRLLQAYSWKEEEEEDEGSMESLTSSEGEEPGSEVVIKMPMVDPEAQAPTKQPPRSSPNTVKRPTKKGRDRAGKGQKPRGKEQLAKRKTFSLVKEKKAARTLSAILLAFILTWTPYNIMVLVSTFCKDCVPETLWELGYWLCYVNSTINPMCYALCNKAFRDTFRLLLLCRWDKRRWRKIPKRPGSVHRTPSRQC
Chain of 5-hydroxytryptamine receptor 2A (Homo sapiens) (P28223 whole entry, looked up): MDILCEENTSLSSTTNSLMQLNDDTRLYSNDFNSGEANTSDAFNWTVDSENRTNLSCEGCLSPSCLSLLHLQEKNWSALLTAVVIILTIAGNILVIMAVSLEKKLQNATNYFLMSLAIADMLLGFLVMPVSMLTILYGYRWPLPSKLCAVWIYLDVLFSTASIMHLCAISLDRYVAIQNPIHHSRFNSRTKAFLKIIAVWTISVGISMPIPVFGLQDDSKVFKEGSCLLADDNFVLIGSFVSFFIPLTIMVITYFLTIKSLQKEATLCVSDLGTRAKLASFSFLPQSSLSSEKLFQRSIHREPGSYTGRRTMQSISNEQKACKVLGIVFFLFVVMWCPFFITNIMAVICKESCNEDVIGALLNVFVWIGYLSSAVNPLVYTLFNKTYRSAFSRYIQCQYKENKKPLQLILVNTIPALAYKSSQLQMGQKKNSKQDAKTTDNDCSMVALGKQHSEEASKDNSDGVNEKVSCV
Chain of Gonadotropin-releasing hormone receptor (Homo sapiens) (P30968 whole entry, looked up): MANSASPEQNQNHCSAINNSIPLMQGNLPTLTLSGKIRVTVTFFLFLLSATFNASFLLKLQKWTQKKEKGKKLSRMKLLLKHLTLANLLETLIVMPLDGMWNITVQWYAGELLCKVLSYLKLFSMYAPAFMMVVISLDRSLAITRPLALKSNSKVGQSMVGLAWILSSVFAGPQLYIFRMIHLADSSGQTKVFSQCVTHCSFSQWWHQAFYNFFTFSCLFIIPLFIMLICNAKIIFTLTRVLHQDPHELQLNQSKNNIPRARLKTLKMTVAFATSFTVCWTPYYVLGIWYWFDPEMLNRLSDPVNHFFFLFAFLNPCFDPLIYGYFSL
Chain of Beta-2 adrenergic receptor (Homo sapiens) (P07550 whole entry, looked up): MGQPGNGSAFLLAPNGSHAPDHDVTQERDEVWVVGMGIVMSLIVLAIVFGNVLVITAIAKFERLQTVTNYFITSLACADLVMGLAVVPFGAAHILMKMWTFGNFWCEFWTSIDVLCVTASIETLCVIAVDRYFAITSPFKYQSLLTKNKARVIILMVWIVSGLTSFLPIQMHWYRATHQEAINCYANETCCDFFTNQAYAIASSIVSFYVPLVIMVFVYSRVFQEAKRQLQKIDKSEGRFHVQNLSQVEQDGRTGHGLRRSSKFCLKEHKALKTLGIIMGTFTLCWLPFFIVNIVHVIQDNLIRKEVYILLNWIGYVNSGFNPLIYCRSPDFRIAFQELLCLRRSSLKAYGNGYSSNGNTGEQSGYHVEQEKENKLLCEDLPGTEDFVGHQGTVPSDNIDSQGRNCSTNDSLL
Chain of D(2) dopamine receptor (Homo sapiens) (P14416 whole entry, looked up): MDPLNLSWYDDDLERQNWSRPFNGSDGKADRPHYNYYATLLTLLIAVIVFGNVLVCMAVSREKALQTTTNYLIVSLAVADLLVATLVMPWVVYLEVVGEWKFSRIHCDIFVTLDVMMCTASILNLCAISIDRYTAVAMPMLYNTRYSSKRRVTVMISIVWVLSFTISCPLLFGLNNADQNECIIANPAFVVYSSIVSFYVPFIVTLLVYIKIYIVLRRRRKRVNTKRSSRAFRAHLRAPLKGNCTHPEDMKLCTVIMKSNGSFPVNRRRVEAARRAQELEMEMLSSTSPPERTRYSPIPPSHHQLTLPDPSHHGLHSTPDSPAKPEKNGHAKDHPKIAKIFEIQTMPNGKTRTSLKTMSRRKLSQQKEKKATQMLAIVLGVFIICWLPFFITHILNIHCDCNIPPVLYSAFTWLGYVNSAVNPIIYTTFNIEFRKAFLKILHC

In the case of `C=C(C)C(=O)OCCOC1CC2CC1C1C=CCC21` (stereo not given), the Potency result in assay [1], in [2], in assay [3], in [4], in assay [5] and in [6] was “inactive” throughout. In addition, the Potency result in assay [7], in [8], in [9], in [10], in assay [11] and in assay [12] was “inactive” throughout. The Potency result in assay [13], in assay [14], in [15], in assay [16] and in assay [17] was “inactive” each time.

`NC(=O)n1c(O)c(C(=O)c2cccs2)c2cc(Cl)ccc21`: the Potency entry in [1], in assay [3], in assay [4], in [5], in assay [6] and in assay [7] was “inactive” each time. For the same molecule, the Potency result in assay [8], in assay [18], in [10], in [11], in [12] and in [16] was “inactive” in each case. In addition, the Potency result in [17] was “inactive”. Besides, the Potency in [2] was 26.6 µM (active).

For `CN(C)CCOC(c1ccccc1)c1ccc(Br)cc1` (stereo not given), the Potency result in [1], in assay [2], in assay [3], in assay [4], in [5] and in assay [6] was “inactive” in each case. For the same molecule, the Potency result in [7], in assay [8], in [9], in [10], in assay [13] and in assay [20] was “inactive” in each case. For the same molecule, the Potency entry in assay [14], in [15], in [16] and in [17] was “inactive” in each case. The Potency in [19] was 6.5 µM (active); in [11] it was 3.65 µM (active).

Turning to `CCCCCCCCCCCC(=O)OCC`, the Potency entry in assay [1], in [2], in [3], in [4], in assay [5] and in [6] was “inactive” in each case. The Potency entry in assay [7], in assay [8], in assay [9], in [19], in [10] and in [11] was “inactive” throughout. For the same molecule, the Potency result in assay [12], in assay [13], in assay [20], in assay [14], in assay [15] and in assay [16] was “inactive” in each case. In addition, the Potency result in assay [17] was “inactive”.

On to `COc1ccc2cc(S(=O)(=O)N[C@H](CC(=O)N[C@H](Cc3ccc(CN4[C@H](C)CCC[C@@H]4C)cc3)C(=O)N(C)C(C)C)c3ccc4c(c3)OCO4)ccc2c1`, for which the Potency in [1] is 41 µM (active); in [7], 43.3 µM (active); in assay [11] it was 0.794 µM (active). Further, the Potency result in assay [2], in assay [3], in assay [4], in assay [5], in assay [6] and in [8] was “inactive” throughout. For the same molecule, the Potency entry in [19], in assay [10], in assay [12], in assay [14] and in assay [15] was “inactive” throughout.

For the molecule `Cc1oc(-c2ccccc2)nc1CCOc1cccc2c1ccn2CCC(=O)O`, the Potency entry in assay [1], in assay [2], in assay [3], in assay [4], in assay [5] and in assay [6] was “inactive” in each case. In addition, the Potency result in assay [7], in [8], in assay [18], in [19], in assay [11] and in assay [12] was “inactive” each time. Moreover, the Potency result in assay [14], in [16] and in assay [17] was “inactive” throughout.

Take `CC(C)C(C)(C)C(C)(C)C(C)(C)S`: the Potency result in assay [1], in [2], in [3], in assay [4], in [5] and in [6] was “inactive” each time. For the same molecule, the Potency result in assay [7], in assay [8], in assay [9], in assay [10], in [12] and in assay [13] was “inactive” in each case. For the same molecule, the Potency result in assay [20] was “inactive”.
